For 40 compounds, Potency and activity change results are on record in PubChem BioAssay (Tox21).

SMILES strings stand for the structures. Results filed as inconclusive are left out. Where a call stands in place of a potency, no number is given. Calls of active or inactive are those of the source. Calls follow the shape of the dose curve; as a rule, active = well fitted activation curve with a large enough effect in the repeat runs; inconclusive = weak or mixed curves; inactive = flat fitted curve, though single readings scatter.
Potency is read from the fitted curve at half-maximal effect.

A short description of the experiment: A CellTox Green Cytotoxicity Assay to monitor cytotoxicity in HEK293 cells - 24 hour (AID 1224875). Also: nearly all actives have a fitted effect of over 45% in size. Particulars: CellTox Green fluorescence; series mostly up to 76.8 µM. The text has this: National Center for Advancing Translational Sciences [NCATS]
NIH Chemical Genomics Center [NCGC]
U.S. Environmental Protection Agency [EPA]
National Institutes of Environmental Health Sciences [NIEHS]
National Toxicology Program [NTP]
Cell-based models are critical for drug discovery. Determining the natural cytotoxic effects resulting from test compounds is an essential research activity. A CellTox Green Cytotoxicity Assay to monitor cytotoxicity in real time of continues cell culture during 40 hours of the compound treatment was used to screen Tox21 10K library compounds in Hek293 cells. CellTox Green Cytotoxicity Assay is a nonlytic, homogeneous, biofluorescent method to measure cytotoxicity in cell culture after experimental manipulation. The assay system uses a proprietary asymmetric cyanine dye that is excluded from viable cells but preferentially stains the dead cell's DNA. […] Viable cells produce no appreciable increases in fluorescence. Therefore, the fluorescence signal produced by the binding interaction with dead cell DNA is proportional to cytotoxicity.
The mixture of Hek293 cell suspension and reagents were dispensed at 600cells/6 ul/well in 1536-well tissue culture treated black solid bottom plates using a Multidrop dispenser. After the assay plates were incubated at a 37 C/5% CO2 incubator for 5 hours, 23 nL of compounds dissolved in DMSO, positive and negative controls was transferred to the assay plate by a pintool work station. The plates were incubated at 37 C for 40 hours. The fluorescence intensity were measured at 0h, 8h, 16h, 24h, 32h and 40h time points using ViewLux plate reader during compound treatment.
In the case of `NC(=O)NC(=O)Cc1ccccc1`, the Potency result is “inactive”.
For the compound `O=C(O)Cc1cccc(-c2cc(CCCCCCc3ccc(O[C@H]4O[C@H](CO)[C@@H](O)[C@H](O)[C@@H]4O)c(-c4cccc(CC(=O)O)c4)c3)ccc2O[C@H]2O[C@H](CO)[C@@H](O)[C@H](O)[C@@H]2O)c1`, the activity change is -8.86% [at 0.29 µM, stronger effect = higher value] (inactive).
On to `COc1cccc2sc(N)nc12`, for which the Potency result is “inactive”.
`CC(C)(CO)[C@@H](O)C(=O)NCCCO`: the Potency entry was “inactive”.
For `CCCCCCCC[Si](OCC)(OCC)OCC`, the Potency result is “inactive”.
Still for that read-out and setting: the entry for `O=C1c2ccccc2-c2ccccc21` is “inactive”; for `Nc1cc(S(=O)(=O)O)ccc1S(=O)(=O)O` it is “inactive”; for `CC(C)COC(=O)COc1ccc(Cl)cc1Cl` it is “inactive”.
Same read-out and setting: the entry for `CCCCCCCCC(=O)OCC` is “inactive”.
Take `CC1=CC[C@H](CC=O)C1(C)C`: the Potency entry was “inactive”.
On the same count and under the same terms, the entry for `CCN1CN(CC)CN(CC)C1` is “inactive”; for `O=CN1CCOCC1` it is “inactive”; for `CCOC(=O)C(=O)c1csc(NC=O)n1` it is “inactive”.
Consider `CC(=O)Nc1ccc(C)cc1`, for which the Potency result is “inactive”.
With `COC(=O)CCC(=O)O`, the Potency result is “inactive”.
The same measure, in the same setting: the entry for `CCCCCC(=O)OCC` is “inactive”; for `C=C(C)C(=O)OC` it is “inactive”.
Still for that read-out and setting: the entry for `Cc1ccccc1C` is “inactive”; for `O=C(O)C(=O)Nc1cccc(-c2nn[nH]n2)c1` it is “inactive”; for `CN[C@@H]1[C@@H](O)[C@@H](O[C@@H]2[C@H](O)[C@H](O[C@H]3OC(CN)=CC[C@H]3N)[C@@H](N)C[C@H]2N)OCC1(C)O` (stereo not given in full) it is “inactive”.
`CO[Si](CCCS)(OC)OC`: the Potency entry was “inactive”.
Still for that read-out and setting: the entry for `O=C(O)/C=C/c1ccccc1` is “inactive”.
Turning to `Cn1c(=O)c2c(ncn2CC2OCCO2)n(C)c1=O`, the Potency entry was “inactive”.
With `FC(F)(F)c1ccc(Cl)cc1Cl`, the Potency result was “inactive”.
For the compound `CCCCC(CC)C(=O)OC(C)C` (stereo not given), the Potency entry was “inactive”.
As to `NC(=O)C1(N2CCCCC2)CCN(CCCC(=O)c2ccc(F)cc2)CC1`, the Potency entry was “inactive”.
For the compound `CCC(CO)CO`, the Potency entry was “inactive”.
For the compound `O=S1(=O)CCCC1`, the Potency result was “inactive”.
Consider `Nc1c(NC/C=C\COc2cc(CN3CCCCC3)ccn2)c(=O)c1=O`, for which the activity change is 3.31% [at 15.8 µM, stronger effect = higher value] (inactive).
As to `c1ccccc1`, the Potency entry was “inactive”.
On the same count and under the same terms, to `COc1ccc(NS(=O)(=O)c2ccc(N)cc2)nn1` belongs “inactive”; to `C=CCOC(=O)c1ccc(C(=O)OCC=C)c(C(=O)OCC=C)c1`, “inactive”.
Take `Cc1cccc(C(=O)O)c1[N+](=O)[O-]`: the Potency entry was “inactive”.
The same measure, in the same setting: the entry for `CCOc1ccc(NC(=O)OC(C)C)cc1OCC` is “inactive”; for `COCC(=O)Nc1c(I)c(C(=O)NCC(O)CO)c(I)c(C(=O)N(C)CC(O)CO)c1I` (stereo not given) it is “inactive”.
Regarding `CO/N=C(/C(=O)N[C@@H]1C(=O)N2C(C(=O)O)=C(Cn3nnc(C)n3)CS[C@H]12)c1csc(N)n1`, the Potency entry was “inactive”.
As for `CC(C)SCc1ccco1`, the Potency result was “inactive”.
Turning to `O=c1[nH]c(=O)c2ccccc2o1`, the Potency entry was “inactive”.
As to `CCCOC(=O)CCCCC(=O)OCCC`, the Potency entry is “inactive”.
On to `O=C(/C=C/c1ccccc1)NCCO`, for which the Potency was 6.01 µM (active).
